# In PubChem BioAssay AID651871 (Sanford-Burnham Center for Chemical Genomics, 2012):
# Several values for one entry are separate records, joined by “and”; a condition that tells them apart may be missing. Equal values may be shown once.
# Test system: H9c2
# Test: cardiomyocyte survival under oxidative or metabolic stress – cell-based, panel, H9c2 and HL-1, ATP luminescence, set 2, SAR follow-up (AID 651871);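 also: cells exposed to stressor for 2 h before ATP readout; reference of the scale not given here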
# Settings: H9c2/HL-1 cardiomyocytes, 2-deoxyglucose stress, with 2-deoxyglucose; run 7, at 79 µM (top of the series)
row,Structure (SMILES),activity (protection/inhibition)
1,COc1ccc2nc(-c3cc(OC)c(OC)c(OC)c3)cc(C(=O)NCC(=O)Nc3ccc(C(C)=O)cc3)c2c1,66.5%
2,COc1ccc2c(c1OC)C(=O)N1c3ccccc3C(=O)N(Cc3cccc(Cl)c3Cl)C21 (stereo not drawn),73.7% and 71.7% and -5.58%
3,CCOC(=O)c1cccc(NC(=O)CNC(=O)c2cc(-c3cc(OC)c(OC)c(OC)c3)nc3ccccc23)c1,77%
